# Experimental data from PubChem BioAssay (NCI).
# The panel holds about 83,000 compounds, 20% with a hit somewhere; the sample as a whole holds those more often.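 Step 1: grow cells in 96-well plates. Step 2: add test compound at a single concentration. Step 3: incubate 48 h. Step 4: record percent growth.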 A number with no mark means an inactive call. Active and inactive are the calls of the source. Rule for the calls: active = growth percent below 10; inactive = the rest.
# System: HL-60(TB) leukemia
# Assay: NCI-60 one-dose screen, 48 h (100 = growth as untreated, 0 = no growth, -100 = all killed)
# Details: 10 µM unless noted
row,Structure (SMILES),growth
1,CC(=O)[C@@]1(O)CC[C@H]2[C@@H]3CC[C@@H]4CC(=O)CC[C@]4(C)[C@H]3[C@@H](O)C[C@@]21C,102%
2,CC1=C(SCCC(=O)OC(C[Se]C2=C(C)C(=O)c3ccccc3C2=O)C(=O)NC(C)(C)C)C(=O)c2ccccc2C1=O (stereo not given),8.81% (active)
3,COCCOc1cc2ncnc(N3CCN(c4ncc(S(=O)(=O)N5CCCCC5)cn4)CC3)c2cc1OCCOC,100%
4,NC(N)=NS(=O)(=O)c1ccc(NC2=C(I)C(=O)c3ncccc3C2=O)cc1,99.2%
5,Cc1cc(C#Cc2ccccc2)ccc1-n1c(/C=C/c2ccc(F)cc2)nc2ccccc2c1=O,34.3%
6,Cc1cnc(N)nc1OCC(C)(C)CNC(=O)c1cccc(-c2ccc(S(=O)(=O)Nc3ccc4c(c3)N(C(=O)C3CC3)CCC4)cc2)c1,18.2%
7,O=C(Nc1ncc(Cc2ccccc2Cl)s1)c1cccs1,58.5%
8,COc1ccc(C2CC(=O)Nc3c2c(C)nn3-c2nc3ccccc3[nH]2)cc1 (stereo not given),-17% (active)
9,CCc1ccc(CCC(=O)Nc2ncc(Cc3ccc(Cl)cc3)s2)o1,-39.6% (active)
10,Cc1ccc(C(=O)NN2C(=O)CSC2c2cccc([N+](=O)[O-])c2)cn1 (stereo not given),82.7%
